PubChem BioAssay (Tox21)
Inconclusive results are not listed. Unmarked numbers belong to inactive results. The source made the active and inactive calls. Calls follow the shape of the full dose curve.

Assay: qHTS assay to identify small molecule antagonists of the sonic hedgehog signaling (Shh) pathway (AID 1259369); also: nearly all actives have a fitted effect of over 45% in size
Settings: NIH/3T3 Gli1-Luc reporter, Shh antagonist, luminescence 24 h; series mostly up to 92.4 µM; activity change, negative = inhibition: at the top concentration
From the text: U.S. Tox21 Program National Center for Advancing Translational Sciences [NCATS] NIH Chemical Genomics Center [NCGC] U.S. Environmental Protection Agency [EPA] National Institutes of Environmental Health Sciences [NIEHS] National Toxicology Program [NTP] U.S. Food and Drug Administration [FDA] Tox21 Assay Overview: The sonic hedgehog (Shh) pathway is essential for normal embryonic development. Dysregulation of the Shh pathway can cause severe developmental defects in organs. Therefore chemicals that interfere with the pathway are potential developmental toxicants. A cell line designated 3T3Gli1-Luc (DMB/OARSA/CFSAN/FDA, Laurel, MD), a NIH/3T3 derived clone containing stably integrated Gli1-Luc reporter is used to detect chemical interference of the Shh pathway, by changes in the expression of the firefly Luc gene under the control of the Gli1 transcriptional response element. This cell line was used to screen Tox21 libraries for identifying and prioritizing the potential developmental toxicants that interfere Shh pathway. Conditioned medium-stimulated mode was used to screen for chemicals inhibiting Shh signaling.
Tox21 Assay Protocol Summary: 3T3 Gli1-Luc cells were dispensed at 2,000 per well in 5uL of culture medium into white solid bottom 1536-well plates (Greiner Bio-One, Monroe, NC) using a Multidrop Combi (Thermo Scientific, Waltham, MA) dispenser. The assay plates were incubated at 37 C and 5% CO2 for 4hr, and then 23nL of compounds dissolved in DMSO and positive control were transferred using a Pintool station (Wako, San Diego, CA). The compound transfer was followed by the addition of 1ul conditioned medium or assay buffer using two separate tips of Flying Reagent Dispenser (FRD, Aurora Discovery, San Diego, CA). The assay plates were incubated at 37C and 5% CO2 for 24hr. For luciferase read, 4uL of Amplite Luciferase reporter gene assay reagent (AAT Bioquest, Inc. Sunnyvale, CA) was added to each well of the assay plates using FRD and incubated at room temperature for 30min. The luminescence signal was measured using a ViewLux plate reader (Perkin Elmer, Shelton, CT).
% is scaled to controls: 0 for no effect and ±100 for the full control effect; potency is read from the fitted curve at half-maximal effect.

SMILES	activity change, negative = inhibition	Potency
O=C(CN1CCN(Cc2ccc3c(c2)OCO3)CC1)N1c2ccccc2Sc2ccccc21	-1.54% [at 42.5 µM]	
CCNC(=O)NCCCOc1cccc(CN2CCCCC2)c1	-20.3% [at 42.5 µM]	
C=CCOCC(CO)(COCC=C)COCC=C	9.49% [at 42.5 µM]	
C=CCOc1cc(Cl)ccc1C(=O)NCCN(CC)CC	-8.11% [at 42.5 µM]	
NC(=O)NNC(N)=O	10.5%	
COc1ccc(NS(=O)(=O)c2ccc(N)cc2)nn1	24.4% [at 42.5 µM]	
C[N+](C)(C)CC(O)CCl (stereo not given)	6.32%	
O=C1NC2NC(=O)NC2N1 (stereo not given)	30.2%	
O=S(=O)(O)SSS(=O)(=O)O	-44%	
Nc1cc(C(=O)O)ccc1Cl	0%	
COC(OC)C(C)c1ccccc1 (stereo not given)	11.7%	
C=C[C@@H](C)CCC=C(C)C	0%	
CCCCCCCC[Si](OCC)(OCC)OCC	-0.424%	
Cc1nc([N+](=O)[O-])cn1-c1ccc([N+](=O)[O-])cc1	30.8% [at 42.5 µM]	
NS(=O)(=O)c1ccccc1OC(F)(F)F	-13.9%	
CN(C)CCCNCCC#N	0%	
COCCOCCOCCOC	10.7%	
NC(Cc1c[nH]c2ccccc12)C(=O)O (stereo not given)	-4.98% [at 42.5 µM]	
C=CCOc1c(Br)cc(C(C)(C)c2cc(Br)c(OCC=C)c(Br)c2)cc1Br	17.9% [at 42.5 µM]	
BrC/C=C/CBr	-14% [at 19 µM]	

SMILES	activity change, negative = inhibition	Potency
Cc1cc(O)c2c(c1)C(=O)c1cccc(O)c1C2=O	-27.5% [at 42.5 µM]	
Cc1ccccc1N1CCN(CCc2nnc3n2CCCC3)CC1	26% [at 42.5 µM]	
COc1ccc(/C=N/NC(=O)c2ccncc2)cc1OC	-3.31% [at 42.5 µM]	
CCOc1ccc(NC(=O)OC(C)C)cc1OCC	7.55%	
CCCCCCCC/C=C\CCCCCCCC(=O)OC[C@@H](O)[C@H]1OC[C@H](O)[C@H]1O	0%	
O=C(O)C(=O)Nc1cccc(-c2nn[nH]n2)c1	7.56% [at 42.5 µM]	
Cc1ccccc1OCC1CO1 (stereo not given)	-24.9%	
C[C@@H]1C[C@H]2[C@@H]3C[C@H](F)C4=CC(=O)C=C[C@]4(C)[C@@]3(F)[C@@H](O)C[C@]2(C)[C@@]1(O)C(=O)CO		668 nM (active)
O=c1[nH]c(=O)c2ccccc2o1	-1.35% [at 42.5 µM]	
CCCCCC1CCCC(=O)O1 (stereo not given)	0%	
Cc1ccc(C(=O)C(=O)O)cc1C	2.78% [at 42.5 µM]	
CC(C)(CO)[C@@H](O)C(=O)NCCCO	-2.27% [at 42.5 µM]	
C=C(C)C(=O)OC1CC(C)CC(C)(C)C1 (stereo not given)	0%	
O=[Si]=O	14.2%	
CCCCC/C=C/CC(=O)OC	18.9%	
CO[Si](CCCS)(OC)OC	-0.027%	
CCC(C)N (stereo not given)	5.66%	
C/C=C(\C)C(=O)OCC/C=C\CC	9.27%	
CC(=O)OCCCc1ccccc1	18.6%	
CC(C)C(=O)c1ccccc1	6.2%	
